Screens deposited in PubChem by National Center for Advancing Translational Sciences (NCATS).
USP2a inhib: USP2a (human) protease inhibition; Potency, µM (doses to about 38.3 µM), for inactives: at the highest dose activity change, negative = inhibition, most hits filed as inhibitors; hit rate 0.1% among 60,000; USP2a enzymatic assay, qHTS inhibition; AID 927; note: nearly all actives have a fitted effect of over 60% in size
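20 nM USP2 core + cpd, 30 min RT; add 20 nM Ub-PLA2/20 uM NBD C6-HPC; read Ex460/Em535 at 0 h and 2.5 h. Normalized to NEM; qHTS curve fit/classification.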
PK Bst: modulators of Bacillus stearothermophilus pyruvate kinase. purified pyruvate kinase, luminescence ATP production; ribose 5-phosphate activator present at AC10. Potency, µM. hit rate 1.2% among 51,000. AID 361; in the data active = potency below about 11 µM; inconclusive = mostly about 12 µM to 25 µM;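 the screen sought inhibitors and activators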;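 note: scaled between full activation by ribose 5 phosphate and full inhibition by luteolin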
TSHR ag: activates the human thyroid stimulating hormone receptor; HEK293-CNG-TSHR cells (CNG channel as cAMP sensor), membrane potential dye, cAMP; Potency, µM (series often up to 57.1 µM), for the others: at the top dose activation, actives largely listed as activators; hit rate 0.48% among 73,000; AID 926; active = well fitted activation curve with a large enough effect in the main read-out, with a control signal flat, not every such curve was filed as active; inconclusive = small, poorly fitted or top-dose-only effect, or a change in a side signal; inactive = no such curve, though single readings can be large or run the other way; % of control where 0% means no effect;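 note: the control signal comes from parental cells without the receptor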
Target sequence (P16473 whole entry, looked up): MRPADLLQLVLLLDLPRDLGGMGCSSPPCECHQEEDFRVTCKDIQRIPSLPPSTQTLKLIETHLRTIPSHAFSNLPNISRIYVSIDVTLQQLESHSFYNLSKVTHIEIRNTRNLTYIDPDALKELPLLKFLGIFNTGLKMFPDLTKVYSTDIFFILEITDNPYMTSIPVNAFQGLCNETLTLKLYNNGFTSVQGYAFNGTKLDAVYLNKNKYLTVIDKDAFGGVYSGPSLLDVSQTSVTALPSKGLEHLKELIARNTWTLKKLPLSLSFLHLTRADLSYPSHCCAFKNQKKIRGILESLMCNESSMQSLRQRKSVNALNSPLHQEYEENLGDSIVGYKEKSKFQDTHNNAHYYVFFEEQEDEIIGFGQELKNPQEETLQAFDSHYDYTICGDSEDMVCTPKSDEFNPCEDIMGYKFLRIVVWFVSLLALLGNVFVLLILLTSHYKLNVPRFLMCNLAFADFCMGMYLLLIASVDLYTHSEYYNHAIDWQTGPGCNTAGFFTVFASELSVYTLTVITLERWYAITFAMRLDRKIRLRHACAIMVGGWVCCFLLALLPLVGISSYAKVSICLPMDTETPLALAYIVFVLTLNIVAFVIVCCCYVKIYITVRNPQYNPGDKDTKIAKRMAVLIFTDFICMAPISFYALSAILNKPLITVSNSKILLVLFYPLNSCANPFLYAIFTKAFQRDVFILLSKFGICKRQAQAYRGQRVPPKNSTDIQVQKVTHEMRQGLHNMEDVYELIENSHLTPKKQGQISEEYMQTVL
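cAMP rise detected as CNG-channel membrane depolarization by fluorescent dye (emission 590 nm), 30 min after compound, following 60 min dye loading containing 100 uM RO 20-1724 at room temperature. Cells: TSHR/CNG HEK 293, with parental CNG HEK 293 as control.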
Ub-GFP proteasome: proteasome inhibitors stabilizing ubiquitin-GFP reporter; AID 526; 67,000 tested, under 10 active; Ubiquitin-GFP reporter cells, proteasome inhibition, GFP fluorescence; response scale: untreated = 0%, 10 µM MG-132 = 100%; Potency, µM (highest dose often 45.9 µM), for inactives: top-dose activation (GFP accumulation), actives largely listed as activators; active = well fitted activation curve with a large enough effect, not every such curve was filed as active; inconclusive = small, poorly fitted or top-dose-only effect, or another doubt; inactive = no such curve, though single readings can be large or run the other way
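Proteasome block read as GFP accumulation: ubiquitin(G76V)-GFP U2OS cells exposed to compound (2.9 nM–46 uM) for 4 hr at 37 C. Normalization used untreated cells as 0% and 10 uM MG-132 as 100%; concentration-response curves fitted.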
GBA mod: modulators of human glucocerebrosidase. hit rate 1.1% among 48,000. purified enzyme, resorufin glucoside fluorescence (screen aimed at inhibitors), 20 min. P04062. Potency, µM; in the data active = potency below about 15 µM; inconclusive = mostly about 16 µM to 33 µM;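 note: the screen sought inhibitors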
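Wild-type enzyme at 0.2 nM final in 50mM citric acid/KH2PO4, 10mM sodium taurocholate, 0.01% tween-20, pH 5.9, with resorufin beta-D-glucopyranoside at 30 uM final. Compounds titrated, 20 min at RT, red fluorescence read; AC50 from titration.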
HEK293 cAMP ctrl: raises cAMP in parental HEK293 cells, TSHR agonist counter-screen; parental HEK293 CNG cAMP sensor, membrane potential fluorescence; Potency, µM (doses to about 57.1 µM), without a hit: at the top dose activation, actives largely listed as activators; hit rate 2.5% among 73,000; note: % of control where 0% means no effect; nearly all actives have a fitted effect of over 55% in size
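Parental HEK 293 cells stably expressing a modified CNG channel (no TSHR) report cAMP rise as membrane depolarization. Membrane potential dye with 100 uM RO 20-1724 was loaded for 60 min at room temperature, then compound added for 30 min; fluorescence read at 590 nm.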
Starred values were filed as active, the others as inactive; i = inactive; ? = inconclusive; . = no result given; [ ] = remark or other dose. Compounds with a hit are over-represented: about 4.1% of the library has one in this group of screens. Unless noted, calls come from the whole dose curve; as a rule, active = well fitted curve in the direction sought with a large enough effect; inconclusive = small, poorly fitted or top-dose-only effect, or another doubt; inactive = no such curve, though single readings can be large; an effect the other way counts as inactive or inconclusive. Potency is the fitted concentration of half-maximal effect.

SMILES	USP2a inhib	PK Bst	TSHR ag	Ub-GFP proteasome	GBA mod	HEK293 cAMP ctrl
CCOC(=O)c1nn(-c2ccc3c(c2)CCN3C(C)=O)cc1O	-6%	9.9*	5%	-1%	>77	-13%
COc1ccc(N2CCN(Cc3nc(N)nc(Nc4ccc(C)c(Cl)c4)n3)CC2)cc1	47%	>57	-32%	9%	4*	-17%
COc1ccccc1NC(=O)c1ccccc1-c1nc(-c2ccccc2OC)no1	27%	.	?	3%	>77	25µM*
CN(C)CN1CSC(=S)N(CN(C)C)C1	.	.	-5%[11.4 µM]	-5%[9.17 µM]	.	2%[11.4 µM]
Cn1cc(C(=O)c2ccccc2)cc1-c1nc2ccccc2n1C	15%	>57	35%	0%	>77	30%
CCOn1c(=O)c(=O)n(OCc2ccccc2)c2ccccc21	5%[7.66 µM]	.	3.2µM*	12%[9.17 µM]	.	4%[11.4 µM]
CCOC(=O)c1ccc(NC(=O)CSc2nc3c(c(=O)n2CC)SC(C)C3)cc1 (centres undefined)	.	.	.	10%	.	.
CCCOc1ccc2ccccc2c1/C=N/n1c(C)nnc1-n1nc(C)cc1C	-3%[7.66 µM]	.	?	14%[9.17 µM]	.	4µM*
CC[C@H]1C2=C3C(CC[C@H]4C(OCc5ccc(F)cc5C(F)(F)F)OC[C@](C)([C@@H]34)N(C(=O)OC(C)(C)C)C2)C(COC)C1COC (some centres undefined)	.	.	.	.	.	6%
Cc1ccc(NC(=O)c2cc(N3CCOCC3)nc3ccccc23)cc1	.	>26	.	.	.	.
O=C(O)CCc1ccc(-c2ccc(Br)cc2)o1	-2%	.	?	-1%	>77	4µM*
Cc1cccc(-n2nnnc2SC(C)C(=O)NCCC2=CCCCC2)c1 (centres undefined)	-3%	>11	?	3%	>77	13µM*
CSc1nc2[nH]c3c(c2c2nnnn12)CCCC3	.	0.78*	.	.	.	.
CCCn1c(-c2ccc(F)cc2)nc2c(N3CCCN(Cc4ccccc4)CC3)nc(C)nc21	.	.	?	-3%	.	?
Cc1nn(-c2ccccn2)c2nc(-c3cccs3)cc(C(=O)N3CCOCC3)c12	11%	7.1*	3.2µM*	-1%	>77	15%
CC(=O)c1c(C)n(CC(=O)NCc2ccc3c(c2)OCO3)c2ccccc12	11%	>57	21%	1%	>77	17%
Cc1c(=O)n(OCc2ccccc2)c2ccccc2[n+]1[O-]	-1%[7.66 µM]	.	1%[11.4 µM]	-3%[9.17 µM]	.	2%[11.4 µM]
CO[C@H]1COC(=O)[C@H](C)COC(=O)[C@@H](Cc2ccccc2)NC(=O)C/C=C\[C@H]1C	.	.	-6%[11.4 µM]	.	.	13%[11.4 µM]
COC(=O)c1ccccc1NC(=O)COc1ccccc1	-3%	.	?	30%	.	32µM*
COc1ccc(C(C)C(=O)c2ccc(O)cc2O)cc1 (centres undefined)	1%	.	.	.	.	.
CCC(c1nnnn1CCc1ccccc1)N(Cc1ccco1)Cc1cc2cc(C)cc(C)c2[nH]c1=O (centres undefined)	227%	>57	?	-6%	>77	13µM*
C[C@@H]1C=C[C@](Cc2ccccc2)(C(=O)NCCc2c[nH]c3ccccc23)N1C(=O)c1ccccc1	.	.	?	.	.	2.5µM*
CC(NC(=O)C1CCN(c2nnc(-n3cccc3)s2)CC1)C12CC3CC(CC(C3)C1)C2 (centres undefined)	36%	8.2*	11%	-1%	.	21%
CC(C)=CCC/C(C)=C/CO/N=C1/C[C@@H](O)[C@@H](O)[C@@H]2[C@H]3C(=O)N(c4ccc(F)cc4F)C(=O)[C@@H]3CC[C@H]12	.	.	1%[11.4 µM]	.	.	1%[11.4 µM]
COCC(=O)N1CCC[C@@]2(CCN(c3ccccc3)C2)C1	25%	.	4%	2%	.	2%
SMILES	USP2a inhib	PK Bst	TSHR ag	Ub-GFP proteasome	GBA mod	HEK293 cAMP ctrl
COc1ccc(-c2cc(C(=O)N3CCCc4ccccc43)no2)cc1OC	11%	>57	?	4%	>77	25µM*
COc1ccc(S(=O)(=O)N2CCN(CCO)CC2)cc1-c1nnc2c3ccccc3c(C)nn12	.	.	2%	-3%	.	8%
N#CCSc1nc2ccc(N3CCCCC3)cc2c(=O)n1Cc1ccccc1	29%	>57	-6%	4%	15*	-6%
O=C(O)CCC(=O)c1ccc[nH]1	.	.	?	-1%[9.17 µM]	.	?
CC1Cn2c(nnc2-c2cccc(Cl)c2)S1 (centres undefined)	.	.	6%	1%	.	8%
O=C(NC1CCCCC1)C(c1ccco1)N(Cc1ccco1)C(=O)c1ccco1 (centres undefined)	.	>57	?	-1%	>77	16µM*
CCOC(=O)C1=C(N)OC2=C(C(=O)CC(C)(C)C2)C1c1ccco1 (centres undefined)	-6%	>57	?	-3%	>77	25µM*
CN(C)c1ncc2nc(-c3cccs3)c(=O)n(C)c2n1	58%	.	3%	-8%	.	18%
Clc1ccccc1-c1nnc2sc(C3COc4ccccc4O3)nn12 (centres undefined)	49%	>57	19%	-1%	.	25%
COc1ccccc1C1C=C(c2ccccc2)Nc2nnnn21 (centres undefined)	5%[7.66 µM]	.	?	-7%[9.17 µM]	.	4µM*
O=C(OCc1c(Cl)cccc1Cl)c1cnccn1	1%	4.7*	0%	0%	>77	5%
CCc1nnc(NC(=O)CSc2nnc(-c3ccoc3C)n2-c2ccccc2)s1	42%	>57	22%	1%	?	17%
O=C(Nc1ccc(Nc2ccccc2)cc1)N1CCOCC1	3%	>57	-1%	4%	2*	-1%
O=C(NC1CC1)c1cccc(Nc2ccc(-c3ccc4c(c3)OCCO4)nn2)c1	25%	1.5*	8%	3%	>77	16%
COc1ccc(-c2noc(CSc3nc4ccccc4c(=O)n3-c3ccccc3)n2)cc1	26%	>57	15%	0%	>77	22%
COC(=O)c1nnn(-c2nonc2N)c1CN1CCc2ccccc21	17%	>57	-18%	-2%	>77	-4%
O=S(=O)(NC1CCCCC1)c1cccc(-c2nnc(-c3ccccc3)o2)c1	21%	.	?	14%	.	20µM*
COC(=O)N1CCC2(CCCN(C(=O)Nc3ccccc3)C2)CC1	3%	.	3%	0%	.	5%
COC(=O)c1ccc(Nc2nc(C)cc(=O)[nH]2)cc1	7%	>57	?	8%	?	13µM*
COc1cc(OC)cc([C@H](CNc2ncnc3c2ncn3[C@@H]2O[C@@H](CO)[C@H](O)[C@@H]2O)c2ccccc2C)c1	.	.	.	-2%	.	4%
O=C(c1oc2ccccc2c1CSCc1ccccc1)N1CCN(c2ncccn2)CC1	5%	>57	?	-6%	>77	10µM*
CN(C)S(=O)(=O)c1cccc(C(=O)NCc2ccco2)c1	.	>57	3%	0%	>77	14%
NCCCCCc1nnc(SCc2cccc(Cl)c2)o1	1%	>57	1%	4%	i	18%
c1ccc(C2=NN[C@@H]3c4ccccc4-c4ccccc4N3C2)cc1	.	.	-1%[11.4 µM]	3%[9.17 µM]	.	5%[11.4 µM]
CC(C)C(=O)Nc1ccc(NC(=O)c2cc3ccccc3o2)cc1	0%	>57	5%	-3%	9.8*	7%
Cn1c(NC(=O)c2cc(-c3ccc4c(c3)OCO4)nc3ccccc23)cc(=O)n(C)c1=O	27%	4.1*	-4%	-6%	>77	0%
COc1ccccc1NC(=O)CN1CCN(c2ccc(Cl)cc2)CC1	-9%	>57	?	-7%	>77	20µM*
O=C(CSc1nc2ccccc2nc1SCC(=O)N1CCOCC1)N1CCOCC1	-1%	.	11%	8%	.	9%
COc1ccc(C(c2nnnn2C(C)(C)C)N2CCN(c3nc4ccccc4s3)CC2)cc1 (centres undefined)	24%	>57	10µM*	2%	.	30%
CCn1c2ccccc2c2cc(NC(=O)C3CCN(S(=O)(=O)c4cccs4)CC3)ccc21	13%	>57	-8%	-2%	2.8*	-26%
